Compounds without any hit were thinned out: in the full panel of roughly 83,000, 20% have a hit.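 Method: cells in 96-well plates; compound added at one concentration; 48 h incubation; percent growth measured; values under 10 scored active.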 A number with no mark means an inactive call. The source made the active and inactive calls.

The test relates to SNB-75 CNS. The test is described as follows: NCI-60 one-dose screen, 48 h (100 = growth as untreated, 0 = no growth, -100 = all killed). To be noted: 10 µM unless noted. How it is done:
Growth inhibition of the SNB-75 human tumor cell line is measured as a screen for anti-cancer activity. Cells are grown in 96 well plates and exposed to the test compound for 48 hours. Compounds are tested at a single concentration, which is 10^-5 M for most compounds. The reported endpoint is percent growth (GI% or GIPRCNT), where numbers from 0 - 100% represent growth inhibition, and numbers from -100% - 0 represent cell death. For example, a value of 40 represents 60% growth inhibition. A value of 0 means no net growth occurred over the course of the experiment. A value of -40 indicates 40% of cells at the beginning of the experiment died by the end of the experiment. A value of -100 means all cells are dead at the end of the experiment.
NCI-60 Human Tumor Cell Lines Screen was performed using the standard one-dose NCI protocol, which is described in more detail at https://dtp.cancer.gov/discovery_development/nci-60/default.htm.
Compounds with GIPRCNT values below 10 were considered active. Activity score was based on GIPRCNT using the following formula: […]
Score is 0 for GIPRCNT values of 100 or above, 50 for GIPRCNT values of 0, and 100 for GIPRCNT values of -100.
As for `O=C1Nc2ccccc2/C1=C\c1c(-c2ccccc2)nc2ccccn12`, the growth was 38.5%.
With `O=C1c2cccc3c(-c4ccc5c(c4)ncn5C4CCCCC4)ccc(c23)C(=O)N1CCO`, the growth was 86.6%.
Then `COc1cc2nc(-c3ccc(Cl)cc3)cc(OCCCN3CCOCC3)c2cc1OC`, with 37.5%; and `C[C@H](c1nc2ccc(N)cc2[nH]1)[C@H]1CC[C@H]2[C@@H]3CCC4=CC(=O)CC[C@]4(C)[C@H]3CC[C@]12C`, with 39.6%.
For the compound `Oc1c(Cl)cc(Cl)c(Cl)c1CNCCNCc1c(O)c(Cl)cc(Cl)c1Cl`, the growth is 51.9%.
Then `CCOC(=O)C1=C(CCl)NC(=O)NC1c1ccc2c(c1)OCO2` (stereo not given), with 77.6%.
Then `COc1cccc(/C=N/NC(=O)c2cnn3c2NC(c2ccccc2)C3)c1Oc1ccccc1` (stereo not given), with 60.8%.
Turning to `N#Cc1cccc(-c2ccc3c(c2)NC(=O)/C3=C\c2ccc[nH]2)c1`, the growth was 58.2%.
Then `CC(=O)c1ccc(NS(=O)(=O)c2cccc(C(=O)Nc3ccc(Br)cc3)c2)cc1`, with 78.3% [25 µM].
Then `CCCCCCOc1ccc(/C=N/Nc2cc(C)nc3ccc(Cl)cc23)cc1`, with -44.6% (active).
Then `O=C(NCCNc1nccc(-c2c(-c3cccc(F)c3)nc3sccn23)n1)c1ccc(Cl)cc1`, with 63.5%.
With `NS(=O)(=O)c1ccc(Cn2c(SCC(=O)N/N=C/c3ccccc3O)nc3ccccc3c2=O)cc1`, the growth is 84.3%.
Then `O=C1NN(C(=O)c2ccccc2)C(c2ccc(Cl)c(Cl)c2)=C/C1=C\c1ccc([N+](=O)[O-])cc1`, with 65.3%; and `COc1ccc(/C=C2\Oc3cc(OCCCCCN4CCCCC4)ccc3C2=O)cc1OC`, with 81%.
Then `Cn1cc(-c2nc(-c3c[nH]c4c(Cl)nccc34)cs2)c2cc(F)ccc21`, with 107%.
Then `CCOC(=O)CC1CSC(N/N=C/c2ccc(-n3cccn3)cc2)=N1` (stereo not given), with 101%; and `O=C1c2c(c3c4cccc(F)c4[nH]c3c3ccc4ccccc4c23)C(=O)N1O`, with 68.7%; and `COc1ccc(-c2nc([C@@H](C)Sc3nc(N)cc(N)n3)c(C)s2)cc1OCCN1CCOCC1`, with 91.9%.
Regarding `Nc1ccccc1NC(=O)c1ccc(-n2nc(-c3ccccc3)c3ccccc32)cc1`, the growth is 38.4%.
Then `CCOC(=O)Nc1ccc(-c2ccc3c(c2)NC(=O)/C3=C\c2ccc[nH]2)cc1`, with 89%; and `O=C1c2ccccc2CCC12OC2c1cn(-c2ccccc2)nc1-c1ccc(Cl)cc1` (stereo not given), with 90.9%.
Then `O=C1Nc2cc(-c3ccc(NC(=O)c4ccccc4)cc3)ccc2/C1=C/c1ccc[nH]1`, with 99%; and `COc1cc(NC(C)CCCNC(=O)CCC(=O)NCCCNCCCCCCCCCCNCCCNC(=O)CCC(=O)NCCCC(C)Nc2cc(OC)cc3cccnc23)c2ncccc2c1` (stereo not given), with 59.1% [8 µM]; and `ClC1=C(Br)C(Br)(Br)C(=C(Br)Br)C1(Br)Br`, with 96.6%.
Take `Cc1cc2nc3c4cc(C=O)ccc4n(CCN(C)C)c3nc2cc1C`: the growth is 28.2%.
Then `COc1cc2nc(-c3ccc(Cl)cc3)cc(OCCCN3CCCCC3)c2cc1OC`, with 18.2%; and `CCOC(=O)c1cc(C(=O)c2ccc(OC)c(OC)c2)n2c1ccc1ccccc12`, with 48.5%.
Then `CC(C)c1ccc(Nc2ccc3c(OCCCN4CCN(C)CC4)cccc3n2)cc1`, with 68.9%; and `Cc1cc2nc3c4ccc(Br)cc4n(CCN(C)C)c3nc2cc1C`, with 16.7%; and `COc1cc(/C=C/c2cc(O)c(C(C)=O)c(O)c2)cc2c1O[C@]1(C)CC[C@@H](O)C(C)(C)[C@H]1C2`, with 7.67% (active).
Then `COc1ccc2[nH]c(=O)c(CN3CCN(c4nccc(-c5ccc(Cl)cc5)n4)CC3)cc2c1`, with 99.9%; and `CCOC(=O)c1cc(C(=O)c2ccc(OC)cc2)n2ccc(/C=C/c3cc[n+](CC(=O)c4ccc(OC)cc4)cc3)cc12`, with 57.9%.
Turning to `COc1ccc(-c2[nH][nH]c(=O)c2-c2nc3ccccc3s2)cc1`, the growth was 88.9%.
Then `N#CC(C(=O)/C(=N/NC(=O)c1ccccc1O)C(C#N)c1ccccc1)c1ccccc1` (stereo not given), with 18%; and `CCOC(=O)C1=C(C)NC(SCc2cc(=O)oc3ccc(F)cc23)=N[C@@H]1c1cccc2ccccc12`, with 98.8%; and `CCOC(=O)Oc1c(OC)cc(C(=O)c2ccc(OC)c(OC(=O)CCl)c2OC)cc1OC`, with 36.3%.
Then `COc1cc(C2=NN(C(C)=O)C(c3cc(OC)c(OC)c(OC)c3)C2)ccc1O` (stereo not given), with 4.64% (active); and `Cc1cccc(-c2cn3ccnc3c(-c3ccc4ncn(Cc5ccccc5)c4c3)n2)c1`, with 78.3%.
Then `COc1cccc(-c2nc3occn3c2-c2ccnc(NCCNS(=O)(=O)c3cccc4ccccc34)n2)c1`, with 103%.
As for `CN1C(N2CCN(S(=O)(=O)c3ccccc3)CC2)=NS(=O)(=O)c2ccccc21`, the growth was 53.4%.
